Screening results (PubChem BioAssay)
Hits are enriched below; roughly 20% of the tested compounds scored in any of these assays.
HCMV antiviral – inhibitors of human cytomegalovirus; activity change, negative = inhibition, % at 57.5 µM; AID 1259415; HFF cells, HCMV-luciferase reporter, 72 h; hits give low values; 4.5% of 410,000 active; in the data active means activity change below about -60%; inconclusive means no clear call, values can overlap the other calls; inactive means above about -39%; further: on the % scale 0 is the no-effect control and ±100 the full control effect
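Human foreskin fibroblasts infected with luciferase-reporter HCMV at MOI 1 PFU/cell, compounds at two doses. Luciferase measured 72 h post infection; normalized to buffer-only basal and Salinomycin (10uM) controls.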
Pf growth 48h – inhibits P. falciparum growth in the first generation, 48 h. 5.9% of 310,000 active. P. falciparum luciferase growth in erythrocytes, 48 h. Potency, µM (top dose mostly 28.7 µM), for the others: at the highest dose activity change, negative = inhibition, actives largely listed as inhibitors; further: potency means the concentration at half of the fitted maximal effect; on the % scale 0 is the no-effect control and ±100 the full control effect
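Parasite viability was followed by luminescence of a genomically integrated firefly luciferase. Cultures held 0.1% parasitemia at 2% hematocrit (final), incubated under 5% CO2 at 37 C.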
Shiga inhibitor – blocks Shiga toxin action in Vero cells. inhibition, % at 38.7 µM. Vero cells, Shiga toxin protein synthesis inhibition reporter. 9.2% of 290,000 active. AID 2315; in the data active means inhibition mostly above about 28%, no sharp cut-off; inactive means mostly below about 43%; further: 0% is about no effect
Pf growth 96h – inhibits malaria parasite growth, 96 h; P. falciparum luciferase reporter growth, 96 h; Potency, µM (doses to about 28.7 µM), for the others: at the highest dose activity change, negative = inhibition, actives largely listed as inhibitors; 6.9% of 320,000 active; further: potency means the concentration at half of the fitted maximal effect; on the % scale 0 is the no-effect control and ±100 the full control effect
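Compounds incubated with erythrocytes infected by luciferase-expressing P. falciparum (2% hematocrit, 0.05% parasitemia final) for 96 hours, 37 C in 5% CO2. Growth inhibition scored as decreased luciferase luminescence.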
Cycloheximide cs – counter-screen for Shiga toxin inhibitors: cycloheximide protein synthesis inhibition. cell reporter, cycloheximide protein synthesis inhibition counterscreen. max response, %. 12% of 300,000 active; in the data active means max response mostly above about 13%, no sharp cut-off; inactive means mostly below about 14%; further: read at 38.3 µM for the half of the compounds with a filed dose; 0% is about no effect
Numbers without * were called inactive; ? = inconclusive; nt = no result given; + = active, no number; ! = a repeat was not active; [ ] = remark or other dose. Unless noted, the call rests on the fitted dose curve; in most records, active means well fitted inhibition curve with a large enough effect; inconclusive means small, poorly fitted or top-dose-only effect, or another doubt; inactive means no such curve, though single readings can be large or run the other way.

SMILES | HCMV antiviral | Pf growth 48h | Shiga inhibitor | Pf growth 96h | Cycloheximide cs
COc1ccc(C(=O)CCS(=O)(=O)c2ccc(C)cc2)cc1OC | 4.0 | 10.8% | -11.0 | 44.0% | -3.2
COc1ccc(-c2cnc3c(-c4ccc(F)cc4)cnn3c2N)cc1 | 88.1 | 193.9% | 121.2* | 257.0% | 51.0*
CCOC(=O)[C@]12Cc3cc(Cl)ccc3[C@H]1N(C)C(=O)c1ccccc12 | 67.9 | nt | nt | nt | nt
COCCCN1C(=O)c2ccc(C(=O)N3CCN(c4ccccc4OC)CC3)cc2C1=O | ? | -0.1% | 10.0 | 59.2% | -1.9
Cc1ccccc1N(C(=O)c1snc(C(N)=O)c1N)C(C(=O)NCC1CCCO1)c1ccc(N(C)C)cc1 (stereo not given) | 3.6 | 1.65µM* | -6.9 | ? | -6.7
CCn1ncc(C(=O)Nc2cc(C)on2)c1C | 19.5 | 95.3% | 38.0 | 212.5% | 47.3*
CN1c2ccc([N+](=O)[O-])cc2CC2(C(=O)NC(=O)NC2=O)C1c1ccccc1 (stereo not given) | -19.7 | ? | -4.2 | ? | -2.0
O=c1o[nH]c(-c2ccccc2)c1C1=NCCCCC1 | -22.6 | -11.5% | 23.3 | ? | -5.2
CC(C)CCN1C(=O)c2ccc(C(=O)NCC3CCCO3)cc2C1=O (stereo not given) | -0.2 | 1.7% | -1.3 | 4.15µM* | -0.5
CCOc1ccc(-n2c(SCC(=O)Nc3ccc4c(c3)OCCO4)nc3c([nH]c4ccccc43)c2=O)cc1 | 26.9 | nt | nt | nt | nt
CCN(CC(=O)Nc1ccc(OC)cc1)CC(=O)N1CC(=O)Nc2ccccc21 | 0.0 | ? | nt | ? | nt
CCOC(=O)c1c[nH]n2c(=S)ncnc12 | 26.7 | nt | nt | nt | nt
COc1ccc(OCC(=O)N/N=C2\CCc3ccccc32)cc1 | 45.7 | nt | 12.8 | -29.1% | 1.2
CN(C(=S)NC(=O)C1CCCC1)c1ccccc1 | -11.6 | nt | nt | nt | nt
COc1ccc(-c2csc(-n3cccn3)n2)cc1 | 97.7 | 87.2% | 66.3* | 194.1% | 62.4*
CCOC(=O)c1sc2nc(SCC(=O)N(CC)CC)n(CCCN3CCCC3=O)c(=O)c2c1C | ? | 2.08µM* | -16.8 | -92.4% | -1.0
CN(C(=O)CNC(=O)c1ccc(Br)o1)C1CCCCC1 | 22.6 | 38.2% | 78.2* | ? | 20.8*
Cc1cc(C(=O)CSc2n[nH]c(N)n2)c(C)n1-c1cc(F)ccc1F | 111.7 | 11.3% | 97.7* | 8.7%[5.75 µM] | 28.9*
OC(c1ccc(Cl)cc1)c1ncc(-c2ccccc2Cl)[nH]1 (stereo not given) | 31.2 | nt | nt | nt | nt
Cc1cc(-c2ccc(N3CCOCC3)cc2)nc2ccccc12 | 64.4 | 201.7% | 27.6* | 190.0% | 30.4*
C=CCOc1c(CNc2nccs2)cccc1OCC | 19.3 | -17.7% | 13.8 | nt | -0.4
Cn1cc(C(=O)N2CCN(c3ccccc3)CC2)c(=O)c2cc(S(=O)(=O)N3CCOCC3)ccc21 | -6.8 | -10.4% | -3.5 | ? | -1.8
O=C(Nc1c(C(=O)Nc2cccc(F)c2)oc2ccccc12)c1cc2ccccc2o1 | -18.6 | nt | nt | nt | nt
N#CCSc1nnc(-c2ccc3c(c2)OCO3)o1 | -35.1 | 9.5% | 23.8* | 38.9% | 13.9*
C=CCNCCOCCOc1ccc(C)cc1Br | 3.2 | 80.1% | 47.0 | 3.2% | 28.5*
SMILES | HCMV antiviral | Pf growth 48h | Shiga inhibitor | Pf growth 96h | Cycloheximide cs
Cc1cc(C)n(C(=O)c2ccc(C)c(F)c2F)n1 | 1.7 | 6.9% | -9.1 | -9.8% | -4.1
COc1ccc(N/C(N)=N/c2nc(CSc3ccc(Cl)cc3)cc(=O)[nH]2)cc1 | 33.1 | nt | 4.5 | 21.9% | 8.9
COC(=O)/C=C1/S/C(=N/N=C/c2ccco2)NC1=O | 1.3 | ? | -15.0 | ? | -1.8
O=C(c1ccccc1)c1ccc(OCC(O)CNC2CCCc3ccccc32)cc1 (stereo not given) | -2.3 | ? | -9.8 | 10.4µM* | -8.9
O=C(Nc1ccccc1)NN(C(=O)CCl)c1ccccc1 | -101.7* | 13.1µM* | 24.1 | ? | 14.4
O=C(O)C(Cc1ccccc1)N1C(=O)C=CC1=O (stereo not given) | 17.1 | nt | nt | nt | nt
COc1ccc(NC(=O)CN(C)C(=O)c2cccc(S(=O)(=O)N3CCN(Cc4ccccc4)CC3)c2)cc1 | nt | -7.6% | -21.9 | -78.3% | -1.7
CC(=O)Nc1ccc(NC(=O)CS(=O)(=O)c2cn(CC(=O)N3CCCC3)c3ccccc23)cc1 | 4.5 | -11.8% | 15.4 | -32.7% | -4.1
N/C(Cc1ccc(Cl)cc1Cl)=N\OC(=O)Cc1cccs1 | 5.8 | 24.7% | 51.5* | -3.4% | 36.4*
FC(F)(F)c1ccccc1Cc1c(-c2ccco2)nc2ccc(Cl)cn12 | -109.9* | nt | nt | nt | nt
O=C(Nc1cccc(C(F)(F)F)c1)Nc1cccs1 | -80.4* | nt | nt | nt | nt
CNC(=O)c1cn2c3c(ccc(Cl)c3c1=O)OC(C)C2 (stereo not given) | 8.7 | nt | nt | nt | nt
CCC(C)NC(=O)/C=C1\Sc2ccccc2NC1=O (stereo not given) | -0.3 | 26.6% | 40.2 | ? | 12.8*
CC1Sc2ccc(S(=O)(=O)NCCc3ccccc3)cc2NC1=O (stereo not given) | + | 24.8% | -3.9 | 68.3% | -4.6
COc1cn(-c2ccccc2)nc1C(=O)Nc1ccccc1 | 117.7 | -15.7% | 81.7* | 9.1% | 46.9*
CSc1ccccc1NC(=O)c1ccc(Br)o1 | ? | nt | 45.0* | 38.4% | 35.8*
Cc1cccc(OCC(=O)Nc2ccc(S(=O)(=O)Nc3onc(C)c3C)cc2)c1C | -31.5 | 0.0% | -2.7 | ? | 6.5
Cc1cc(/C=N/NC(N)=S)c(C)n1-c1ccc(Cl)cc1 | -21.1 | ? | 14.3 | 4.2% | 14.6
COC(=O)C1=C(c2cccc(OCc3ccccc3)c2)C[C@@H]2CC[C@H]1N2C(=O)NCCCc1ccccc1 | ? | 9.28µM* | nt | ? | nt
CS(=O)(=O)c1cc(C(=O)O)cc(NCc2ccccc2)c1Oc1ccccc1 | -20.8 | nt | nt | nt | nt
CC1=CC(=C(C#N)c2nc3ccccc3s2)C=C(C)N1CC1CCCO1 (stereo not given) | 37.8 | ? | 5.3 | 2.94µM* | 1.9
CCOc1ccc(NC(=O)COC(=O)CCC(=O)c2cccs2)cc1 | 13.0 | 6.2% | nt | -16.1% | nt
COC(=O)c1ccccc1NC(=O)CN(C)S(=O)(=O)c1cc(C)ccc1OC | ? | ? | 14.0 | ? | -1.0
Cc1nc(NC(=O)CSc2ccc(-c3nc4ccccc4[nH]3)cn2)sc1C | -29.7 | 12.1% | 21.7 | -23.7% | 2.1
O=C(NNc1c(F)c(F)cc(F)c1F)c1cc2ccccc2oc1=O | 56.4 | 8.9% | 111.9* | 15.0% | 50.3*
